Data published in PubChem BioAssay (NCI).
About 83,000 compounds went through this panel and 20% of them were active in at least one assay; those are over-represented in the sample as a whole.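 Interpretation: 100, growth as untreated; towards 0, rising growth inhibition; 0, no net growth; 0 to -100, cell death. Compounds scoring below 10 were considered active.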 Calls of active or inactive are those of the source.

The molecules below were run on MDA-MB-435 melanoma (assay: NCI-60 one-dose screen, 48 h (100 = growth as untreated, 0 = no growth, -100 = all killed)). Conditions: 10 µM unless noted.
`O=C(CS(=O)c1oc(-c2cccs2)nc1S(=O)(=O)c1ccc(Br)cc1)c1ccccc1` (centres undefined) was tested, and the growth was 95% (inactive).
`Cc1cccc2c(=O)c3c(sc12)c(NCc1ccccc1)nc1ccccc13` was tested, and the growth was 109% (inactive).
In the case of `COc1ccc2c(c1)c(-c1nn3cc(-c4cccs4)nc3s1)cn2C`, the growth is reported as 87.6% (inactive).
With `CCOC(=O)/C(C#N)=C\Nc1ccc2ncnc(Nc3ccc(Cl)cc3Cl)c2c1` the growth was 75.7% (inactive).
For `CCCCCCNC(=O)Oc1ccc(/C(=C(\C)c2ccc(Cl)cc2)c2ccc(OCCN3CCCCC3)cc2)cc1`, the growth was 52.6% (inactive).
In the case of `CCN(CC)S(=O)(=O)c1ccc(NC(=O)CSc2nnc(C)n2-c2ccccc2)cc1`, the growth is reported as 99.2% (inactive).
In the case of `CN(C)c1ccc2nc3ccc(=[N+](C)C)c([N+](=O)[O-])c-3sc2c1`, the growth is reported as 41.9% (inactive).
With `COc1ccc(-c2nn(C(=O)c3cc(OC)c(OC)c(OC)c3)c3cc(N)ccc23)cc1` the growth was 5.29% (active).
In the case of `O=C(Nc1ccc(I)cc1F)c1cc(I)ccc1O`, the growth is reported as 2.77% (active).
For `COc1cc2oc(-c3ccc(O)cc3)cc(=O)c2c(O)c1-c1c(OC)cc(O)c2c(=O)cc(-c3ccc(O)cc3)oc12`, the growth was 1.08% (active).
`CCCCOc1nc2ccc(OC)cc2cc1-c1cc(-c2ccc(Cl)cc2)nc(-c2ccc(Cl)cc2)c1` was tested, and the growth was 107% (inactive).
With `COc1ccc(/C=C(/C#N)n2nnc3cccc(F)c32)cc1` the growth was -56.4% (active).
With `O=C(Cc1ccc(F)c(Cl)c1)Nc1cc(C2(C(F)(F)F)CC2)nn1Cc1ccccc1` the growth was 87.8% (inactive).
In the case of `COc1ccc2nc(NCCCNCCO)c3sc4ccc(F)cc4c(=O)c3c2c1`, the growth is reported as -69% (active).
